Assay results published in paper PMC4336329 (PLoS ONE, 2015).
Out of some 310,000 compounds screened, about 14,000 (4.5%) showed an effect of 50% or more. Effects have a minus sign here. The entries come from a sample that favours strong results as a whole.

The compounds below were run against human ether-à-go-go-related gene (hERG) potassium channel (human, UniProt Q12809) (assay: primary screen, population patch clamp on CHO cells stably expressing hERG; higher = less effect of the substance).
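Also: peak tail current of the secondary pulse compared with the same well before compound.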

human ether-à-go-go-related gene (hERG) potassium channel, sequence (Q12809 whole entry, looked up): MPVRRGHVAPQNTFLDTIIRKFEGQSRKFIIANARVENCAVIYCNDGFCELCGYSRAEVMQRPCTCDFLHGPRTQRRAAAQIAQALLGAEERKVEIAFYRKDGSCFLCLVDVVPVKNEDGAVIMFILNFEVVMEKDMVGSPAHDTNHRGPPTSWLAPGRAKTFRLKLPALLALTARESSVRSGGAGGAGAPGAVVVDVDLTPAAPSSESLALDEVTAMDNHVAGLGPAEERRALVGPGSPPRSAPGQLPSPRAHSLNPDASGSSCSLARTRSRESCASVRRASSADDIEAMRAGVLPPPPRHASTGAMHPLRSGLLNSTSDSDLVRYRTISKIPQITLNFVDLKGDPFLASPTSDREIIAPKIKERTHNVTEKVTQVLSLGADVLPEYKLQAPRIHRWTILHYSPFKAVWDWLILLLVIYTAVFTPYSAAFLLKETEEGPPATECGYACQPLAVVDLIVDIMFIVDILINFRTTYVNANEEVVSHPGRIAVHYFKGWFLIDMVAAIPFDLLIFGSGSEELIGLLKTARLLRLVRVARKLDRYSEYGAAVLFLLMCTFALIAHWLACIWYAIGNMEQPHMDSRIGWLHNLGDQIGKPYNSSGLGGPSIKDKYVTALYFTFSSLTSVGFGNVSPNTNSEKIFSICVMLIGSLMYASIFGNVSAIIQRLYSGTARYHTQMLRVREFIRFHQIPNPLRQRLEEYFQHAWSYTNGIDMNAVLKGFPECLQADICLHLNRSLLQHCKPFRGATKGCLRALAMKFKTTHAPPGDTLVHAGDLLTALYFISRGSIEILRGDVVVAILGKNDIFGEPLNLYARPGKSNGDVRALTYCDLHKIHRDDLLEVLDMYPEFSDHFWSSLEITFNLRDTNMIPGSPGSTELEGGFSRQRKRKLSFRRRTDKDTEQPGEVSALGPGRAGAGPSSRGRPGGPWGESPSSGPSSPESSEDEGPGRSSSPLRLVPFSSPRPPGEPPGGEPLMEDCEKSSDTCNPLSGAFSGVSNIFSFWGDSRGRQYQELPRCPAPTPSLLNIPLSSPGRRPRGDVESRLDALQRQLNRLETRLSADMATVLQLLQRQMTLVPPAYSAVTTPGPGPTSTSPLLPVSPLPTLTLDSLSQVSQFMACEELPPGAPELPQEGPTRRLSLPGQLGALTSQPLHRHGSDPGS

Compared with `C/C(=N\NC(=O)CCCOc1ccc(Cl)cc1C)c1ccc(C)o1`, `COc1ccc(Cl)cc1NC(=O)CN(C(=O)c1ccco1)C1CCCCC1` is lower in “hERG current change (%, negative = inhibition) at 10uM” value: 3.58% for the first, -2.36% for the second.

First: COc1cccc(-n2cc(CNC(=O)C3CCC(=O)N(C4CC4)C3)cn2)c1 (stereo not shown)
Second: COC(=O)c1cccc(Cn2cc([N+](=O)[O-])cn2)c1
The “hERG current change (%, negative = inhibition) at 10uM” value of the first is lower: -11% for the first, 8.41% for the second.

Going from `COc1ccccc1C(=O)Nc1ccccc1SC` to `COc1ccc(S(=O)(=O)NCc2ccco2)c2ccccc12`, the “hERG current change (%, negative = inhibition) at 10uM” value rises from -20.3% to -9.68%.

First: CCCCCn1c(CN2CCCCC2C)nc2c1c(=O)n(C)c(=O)n2C (stereo not shown)
Second: CCCCCCn1c(CN2CCCCC2C)nc2c1c(=O)n(C)c(=O)n2C (stereo not shown)
The “hERG current change (%, negative = inhibition) at 10uM” value of the first is higher: -44.7% for the first, -60.5% for the second.

Compared with `CCCn1c(CN2CCCCC2CC)nc2c1c(=O)n(C)c(=O)n2C` (stereo not shown), `CCCCCn1c(CN2CCCCC2CC)nc2c1c(=O)n(C)c(=O)n2C` (stereo not shown) is lower in “hERG current change (%, negative = inhibition) at 10uM” value: -5.14% for the first, -44.7% for the second.

Compared with `CCCn1c(CN2CCCCC2C)nc2c1c(=O)n(C)c(=O)n2C` (stereo not shown), `CCCCCCn1c(CN2CCCCC2CC)nc2c1c(=O)n(C)c(=O)n2C` (stereo not shown) is lower in “hERG current change (%, negative = inhibition) at 10uM” value: 3.04% for the first, -51.9% for the second.

First: Cc1ccc(Nc2nc(-c3ccc(O)cc3O)cs2)nc1
Second: Cc1ccc(OCCn2c(C)nc3ccccc32)cc1
The “hERG current change (%, negative = inhibition) at 10uM” value of the first is higher: 11.1% for the first, 3.94% for the second.

First: N/C(=N\[N+](=O)[O-])N1CCN(C(=O)c2ccccc2)CC1
Second: CCN(c1ccccc1)S(=O)(=O)c1ccc(Cl)c(NC(=O)CN2CCN(C)CC2)c1
The “hERG current change (%, negative = inhibition) at 10uM” value of the first is higher: 24.8% for the first, -59.2% for the second.

Going from `CC(C)(C)c1ccc(/C=N/Nc2nncn2N)cc1` to `COC(=O)c1ccc(OC)c(CSc2nnc(-c3ccc(C(C)(C)C)cc3)o2)c1`, the “hERG current change (%, negative = inhibition) at 10uM” value rises from -21.5% to 9.83%.

Going from `CCOC(=O)CN1C(=N)N(c2nc(NC(C)C)nc(OC)n2)CC1=O` to `CCNc1nc(NC(C)C)nc(N2CC(=O)N(CC(=O)OCC)C2=N)n1`, the “hERG current change (%, negative = inhibition) at 10uM” value falls from -13.1% to -13.9%.

Compared with `CCOC(=O)CN1C(=N)N(c2nc(NC(C)C)nc(NC(C)C)n2)CC1=O`, `O=C(Cn1nc(C(F)F)cc1C(F)F)N/N=C/c1ccc2c(c1)OCO2` is higher in “hERG current change (%, negative = inhibition) at 10uM” value: -73.8% for the first, 24.7% for the second.

Going from `CCOCCCNC(=O)c1ccc(CS(=O)(=O)c2cccc(C(F)(F)F)c2)o1` to `COCCCNC(=O)c1ccc(CS(=O)(=O)c2cccc(C(F)(F)F)c2)o1`, the “hERG current change (%, negative = inhibition) at 10uM” value falls from 6.78% to -8.62%.

Compared with `O=C(NCc1ccc2c(c1)OCO2)c1ccc(CS(=O)(=O)c2cccc(C(F)(F)F)c2)o1`, `O=C(NCc1ccco1)c1ccc(CS(=O)(=O)c2cccc(C(F)(F)F)c2)o1` is lower in “hERG current change (%, negative = inhibition) at 10uM” value: -24.2% for the first, -60.3% for the second.

Going from `CCCCNC(=O)c1ccc(CS(=O)(=O)c2cccc(C(F)(F)F)c2)o1` to `COCCNC(=O)c1ccc(CS(=O)(=O)c2cccc(C(F)(F)F)c2)o1`, the “hERG current change (%, negative = inhibition) at 10uM” value rises from -53.5% to 4.09%.

First: Cc1ccc(Nc2ncnc3c2nnn3Cc2ccccc2)cc1
Second: Cc1ccc(-c2nc3nc4ccccc4nc3n2Cc2ccco2)cc1
The “hERG current change (%, negative = inhibition) at 10uM” value of the first is higher: 8.07% for the first, -18.7% for the second.

Compared with `O=C(CCS(=O)(=O)c1cc(Br)cc2c1N(C(=O)C1CC1)CC2)NCC1CCCO1` (stereo not shown), `CC(=O)N1CCc2cc(S(=O)(=O)NC(Cc3ccccc3)C(=O)Nc3cc(C)ccn3)ccc21` (stereo not shown) is lower in “hERG current change (%, negative = inhibition) at 10uM” value: 10.8% for the first, 1.38% for the second.

Going from `c1ccc(Cn2c(-c3ccco3)nc3nc4ccccc4nc32)cc1` to `c1ccc(-c2nc3nc4ccccc4nc3n2Cc2ccco2)cc1`, the “hERG current change (%, negative = inhibition) at 10uM” value falls from 6.13% to -61.2%.

Going from `COc1ccc(CCn2c(-c3ccco3)nc3nc4ccccc4nc32)cc1` to `COCCn1c(-c2ccco2)nc2nc3ccccc3nc21`, the “hERG current change (%, negative = inhibition) at 10uM” value rises from -3.77% to 2.99%.

Compared with `CCCCOCCCn1c(-c2ccco2)nc2nc3ccccc3nc21`, `CCCCCn1c(-c2ccco2)nc2nc3ccccc3nc21` is lower in “hERG current change (%, negative = inhibition) at 10uM” value: -55.9% for the first, -67.5% for the second.

First: COc1ccccc1Cn1c(-c2ccco2)nc2nc3ccccc3nc21
Second: Clc1ccc(-c2nc3nc4ccccc4nc3n2Cc2ccco2)cc1
The “hERG current change (%, negative = inhibition) at 10uM” value of the first is higher: -4.67% for the first, -12.3% for the second.

Going from `O=C(O)CSc1sc(=S)sc1SCC(=O)O` to `CCN(c1ccccc1)S(=O)(=O)c1ccc(Cl)c(NC(=O)CSc2nnc(C)s2)c1`, the “hERG current change (%, negative = inhibition) at 10uM” value falls from 13.7% to -24.2%.

First: CC(=O)Nc1ccc(OCC(=O)NCc2ccccc2)cc1
Second: Cn1c(=O)n(CCCOc2ccc(Cl)cc2)c2ccccc21
The “hERG current change (%, negative = inhibition) at 10uM” value of the first is higher: 19% for the first, -13.7% for the second.

Compared with `CCOc1ccccc1N(CC(=O)NCCOC)C(=O)CCC(=O)Nc1ccccn1`, `CCC(C)NCC(=O)Nc1cc(S(=O)(=O)N(CC)c2ccccc2)ccc1Cl` (stereo not shown) is lower in “hERG current change (%, negative = inhibition) at 10uM” value: 19.6% for the first, -78.8% for the second.

First: Cc1cccc(NC(=S)N(C)Cc2cn(C)c3ccccc23)c1
Second: Cc1ccc(OCCn2c(=O)n(C)c3ccccc32)cc1
The “hERG current change (%, negative = inhibition) at 10uM” value of the first is lower: -7.49% for the first, -1.88% for the second.

Going from `Cc1cc2oc(=O)cc(CN3CCCCC3C)c2cc1Cl` (stereo not shown) to `COc1ccc(NC(=O)CSc2nc3ccccc3nc2N2CCCC2)c(OC)c1`, the “hERG current change (%, negative = inhibition) at 10uM” value rises from -0.834% to 24.1%.

Going from `N#Cc1c(-c2ccc(Cl)cc2)ccnc1N1CCOCC1` to `CCN(c1ccccc1)S(=O)(=O)c1ccc(Cl)c(NC(=O)CN(C)C2CCN(C)CC2)c1`, the “hERG current change (%, negative = inhibition) at 10uM” value falls from 3.33% to -38.8%.

Going from `CCN(c1ccccc1)S(=O)(=O)c1ccc(Cl)c(NC(=O)CN2CCCCCC2)c1.O=C(O)C(=O)O` to `CCN(c1ccccc1)S(=O)(=O)c1ccc(Cl)c(NC(=O)COC(=O)c2ccc(O)cc2)c1`, the “hERG current change (%, negative = inhibition) at 10uM” value falls from 10.1% to 6.44%.

Compared with `COc1ccc(/C=N/NC(=O)C2CC2)c(OC)c1OC`, `Cc1nc2ccccc2n1CCOc1ccc([N+](=O)[O-])cc1` is lower in “hERG current change (%, negative = inhibition) at 10uM” value: 12.9% for the first, -73.8% for the second.

Going from `Cc1nc2ccccc2n1CCOc1ccccc1` to `Cn1c(=O)n(CCOc2ccc([N+](=O)[O-])cc2)c2ccccc21`, the “hERG current change (%, negative = inhibition) at 10uM” value falls from 6.17% to -65.3%.
